In the supplement of paper PMC6522484:
± gives the standard deviation of the averaged measurements.

Legend:
[1] = tested on: DLD1; assay: cell viability (CellTiter-Glo) relative to plate median (fraction of plate median); higher = more viable cells; conditions: 5 µM; treatment time 24 h; reporter: 7TFP
Outline: (§1)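 Signals from firefly luciferase or CellTiterGlo readouts were normalised well by well to the plate median using webcellHTS2, additively and with no log transformation. They came from colorectal cancer cell lines stably holding lentiviral TCF/Wnt firefly luciferase reporters (7TFP or TCF4/Wnt), treated with library compounds at a final 5 µM for 24 h. The mean of two independent replicates is given.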

[2] = tested on: HCT116; assay: as above; conditions: 5 µM; treatment time 24 h; reporter: TCF4/Wnt
Outline: as §1

[3] = tested on: SW480; assay: as above; conditions: 5 µM; treatment time 24 h; reporter: 7TFP
Outline: as §1

[4] = tested on: DLD1; assay: TCF/Wnt firefly luciferase reporter signal relative to plate median (fraction of plate median); higher = higher Wnt reporter signal; conditions: 5 µM; treatment time 24 h; reporter: 7TFP
Outline: as §1

[5] = tested on: SW480; assay: as above; conditions: 5 µM; treatment time 24 h; reporter: 7TFP
Outline: as §1

CCC(=O)OC1[C@@H]2CC3=C4CC(=O)O[C@@H](c5ccoc5)[C@]4(C)CCC3[C@@](C)(C2=O)[C@@H](CC(=O)OC)C1(C)C (stereo not given in full)
cell viability [1]: 0.932 ± 0.087 | cell viability [2]: 1.03 ± 0.046 | cell viability [3]: 1 ± 0.027 | TCF/Wnt firefly luciferase reporter signal [4]: 0.969 ± 0.012 | TCF/Wnt firefly luciferase reporter signal [5]: 0.979 ± 0.19

COc1ccc(-c2cc(=O)c3c(O)cc(O[C@@H]4O[C@H](CO[C@@H]5O[C@@H](C)[C@H](O)[C@@H](O)[C@H]5O)[C@@H](O)[C@H](O)[C@H]4O)cc3o2)cc1O
cell viability [1]: 0.999 ± 0.03 | cell viability [2]: 1.06 ± 0.12 | cell viability [3]: 0.96 ± 0.013 | TCF/Wnt firefly luciferase reporter signal [4]: 1.06 ± 0.13 | TCF/Wnt firefly luciferase reporter signal [5]: 1.04 ± 0.021

COC(=O)CC[C@@H](C)[C@H]1CC[C@H]2[C@@H]3CC[C@@H]4C[C@H](O)CC[C@]4(C)[C@H]3C[C@H](O)[C@]12C
cell viability [1]: 0.964 ± 0.065 | cell viability [2]: 1.02 ± 0.097 | cell viability [3]: 0.944 ± 0.018 | TCF/Wnt firefly luciferase reporter signal [4]: 0.955 ± 0.079 | TCF/Wnt firefly luciferase reporter signal [5]: 0.875 ± 0.061

COc1ccc(/C=C/C(=O)c2ccc(O)cc2O)cc1OC
cell viability [1]: 0.955 ± 0.046 | cell viability [2]: 1.04 ± 0.035 | cell viability [3]: 1.08 ± 0.042 | TCF/Wnt firefly luciferase reporter signal [4]: 1.03 | TCF/Wnt firefly luciferase reporter signal [5]: 0.986 ± 0.062

COCCOC(=O)C1=C(C)NC(C)=C(C(=O)OC(C)C)C1c1cccc([N+](=O)[O-])c1 (stereo not given)
cell viability [1]: 0.9 ± 0.1 | cell viability [2]: 0.916 ± 0.16 | cell viability [3]: 0.858 ± 0.11 | TCF/Wnt firefly luciferase reporter signal [4]: 0.967 ± 0.089 | TCF/Wnt firefly luciferase reporter signal [5]: 1.12 ± 0.11

Cc1occc(=O)c1O
cell viability [1]: 0.962 ± 0.0099 | cell viability [2]: 0.973 ± 0.039 | cell viability [3]: 0.936 ± 0.021 | TCF/Wnt firefly luciferase reporter signal [4]: 0.938 ± 0.1 | TCF/Wnt firefly luciferase reporter signal [5]: 0.85 ± 0.042

COc1cc(C(=O)NCCCCCC(=O)O)cc(OC)c1OC
cell viability [1]: 0.981 ± 0.015 | cell viability [2]: 0.921 ± 0.044 | cell viability [3]: 1.01 ± 0.014 | TCF/Wnt firefly luciferase reporter signal [4]: 0.865 ± 0.023 | TCF/Wnt firefly luciferase reporter signal [5]: 0.902 ± 0.046

NS(=O)(=O)c1cc2c(cc1Cl)N=C(CSCc1ccccc1)NS2(=O)=O
cell viability [1]: 0.974 ± 0.079 | cell viability [2]: 1.08 ± 0.014 | cell viability [3]: 0.974 ± 0.066 | TCF/Wnt firefly luciferase reporter signal [4]: 0.861 ± 0.04 | TCF/Wnt firefly luciferase reporter signal [5]: 1.03 ± 0.042

Nc1c2c(nc3ccccc13)CCCC2O (stereo not given)
cell viability [1]: 1.01 ± 0.018 | cell viability [2]: 1.12 ± 0.028 | cell viability [3]: 0.954 ± 0.021 | TCF/Wnt firefly luciferase reporter signal [4]: 0.932 ± 0.016 | TCF/Wnt firefly luciferase reporter signal [5]: 0.931 ± 0.03

O=c1cc(-c2ccccc2)oc2cccc(O)c12
cell viability [1]: 0.972 ± 0.068 | cell viability [2]: 1.04 ± 0.073 | cell viability [3]: 1.04 ± 0.058 | TCF/Wnt firefly luciferase reporter signal [4]: 0.98 ± 0.0085 | TCF/Wnt firefly luciferase reporter signal [5]: 1.03
